Over roughly 33,000 sequences, “E-score (-0.5 to 0.5)” has its median near -0.035; the highest 2% begin near 0.35. Shown is part of a subset that was picked to be rich in the highest values.
Each sequence was assayed against T1, Pdr3 (UniProt P33200) (assay: PBM E-score (8-mer binding enrichment) (E-score (-0.5 to 0.5)); higher = stronger / more preferred TF binding). Details: protein concentration: 200 nM; construct: GST-full length.
T1 sequence: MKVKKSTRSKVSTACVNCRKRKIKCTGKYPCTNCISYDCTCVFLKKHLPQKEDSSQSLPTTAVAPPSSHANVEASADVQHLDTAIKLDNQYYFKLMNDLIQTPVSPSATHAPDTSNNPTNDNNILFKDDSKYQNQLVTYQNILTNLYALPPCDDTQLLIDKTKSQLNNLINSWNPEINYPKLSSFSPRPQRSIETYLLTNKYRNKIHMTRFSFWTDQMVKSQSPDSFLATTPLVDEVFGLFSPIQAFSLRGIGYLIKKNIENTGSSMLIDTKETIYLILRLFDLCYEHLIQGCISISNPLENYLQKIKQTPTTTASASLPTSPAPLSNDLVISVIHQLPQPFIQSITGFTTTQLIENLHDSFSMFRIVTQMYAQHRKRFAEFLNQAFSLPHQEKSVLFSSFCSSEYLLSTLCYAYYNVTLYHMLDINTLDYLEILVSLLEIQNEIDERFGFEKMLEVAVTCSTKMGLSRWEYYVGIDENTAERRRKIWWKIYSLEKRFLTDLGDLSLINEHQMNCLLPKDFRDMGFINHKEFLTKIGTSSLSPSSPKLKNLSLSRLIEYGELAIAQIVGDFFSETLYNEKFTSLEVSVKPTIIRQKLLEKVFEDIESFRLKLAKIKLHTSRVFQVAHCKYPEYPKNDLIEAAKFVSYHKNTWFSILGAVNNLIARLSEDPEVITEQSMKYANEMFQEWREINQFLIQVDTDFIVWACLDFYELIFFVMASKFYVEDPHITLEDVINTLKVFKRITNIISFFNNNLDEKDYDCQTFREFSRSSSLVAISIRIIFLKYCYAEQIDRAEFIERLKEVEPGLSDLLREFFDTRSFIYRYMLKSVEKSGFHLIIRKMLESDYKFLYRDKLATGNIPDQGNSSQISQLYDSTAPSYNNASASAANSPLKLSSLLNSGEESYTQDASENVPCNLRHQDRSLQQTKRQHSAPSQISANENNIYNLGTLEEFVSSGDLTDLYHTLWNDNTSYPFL
Experimental: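 Universal 'all 10-mer' protein binding microarrays (Agilent AMADID 015681) probed with GST-tagged S. cerevisiae TFs (full-length or DBD) made by in vitro transcription/translation (PURExpress), about 100-200 nM. Bound TF was detected with fluorescent anti-GST. Each ungapped 8-mer (which stands for itself and its reverse complement) is scored by the PBM enrichment score (E-score), a modified Wilcoxon-Mann-Whitney statistic from -0.5 to +0.5, computed with the Universal PBM Analysis Suite. Scale: above 0.35 generally sequence-specific binding.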

Sequence	PBM E-score
GGCACGGA	0.314
ATGCAAGC	-0.0447
ACTATCCC	0.165
AAGCCGGT	0.199
CCTAGGTA	-0.174
CAGGTGCA	0.0121
AATTCCTG	-0.021
CACTAGCG	-0.0368
GGTTCCCA	-0.0344
AGATCCGC	0.351
AGTGCAAC	-0.107
GATCCGCA	0.319
CTTTCTGC	-0.0975
AGGGCGGG	0.25
GAGGAAAA	0.0256
AGGACCCG	0.17
GGAACGCA	0.275
ACAGCCCG	0.0226
TCCGGAAA	0.466
GGCGGATA	0.287
ACAGTTCC	0.387
CCTTTCCA	-0.0113

Sequence	PBM E-score
AAACCTCA	0.109
CTAAGAAG	-0.0671
ATGGTTCA	0.0467
TACCGGGA	0.347
ACCGGACA	0.206
ATGCGAAG	-0.0662
CTCGGCAG	0.219
ATGAGAAG	-0.162
ACCCGGGA	0.448
ATCCGTTG	0.376
CTTCCAAA	-0.155
CCTTCCGA	0.323
AGGGAAGA	-0.238
AAGGAAGT	0.0783
AGCTTCCA	0.0336
ACCGGAGT	0.234
ACGGGATA	0.38
CGGAATGC	0.434
TAACGGTA	0.0452
CACGGAAA	0.449
CGATTCGA	0.143
CCCATTGC	-0.0113

Sequence	PBM E-score
GAGCCGCA	0.044
CAGTTCCG	0.473
ACCGCGCT	0.139
CCCATCCA	0.00501
AATCCCGT	0.409
AAAATAAG	-0.194
TATTCCGA	0.407
AGTTCCGG	0.464
GTCTCGGA	0.306
TCAAGGAA	-0.0766
CCACGGAG	0.429
TTGGAAAA	-0.141
CAGATGCA	-0.278
CTCCGTGC	0.263
GACGGAAC	0.475
GCCGGAGC	0.236
ACCGGGCA	0.102
ACCGGGAC	0.318
AGAAAATA	0.0181
ACGGAACT	0.48
GCTCGGTA	0.123
ACCGCCGA	0.103

Sequence	PBM E-score
AATCCGCC	0.17
TTGCGAAA	0.119
AAGATAGA	-0.184
TATGTCAA	0.0343
CCCACCCA	0.073
ATTACTAA	-0.0285
CTCGGATC	0.386
CTCATTCA	-0.0959
CGTAACAC	-0.0629
ACGATTTC	0.051
AACACAGT	-0.0579
GACGGACC	0.33
CACGGGAG	0.0682
TATTCGCA	-0.0986
TCACGAAA	0.0507
AACGGATG	0.283
CCGGGATC	0.453
GTTCGGAA	0.431
CCGGGTAA	0.397
TGGGATAA	-0.102

Source: the supplement of paper PMC3334620
